This note sets out measurements from PubChem BioAssay (Tox21).

Results filed as inconclusive are left out. A call without a number means that no potency is given here. Active and inactive are the calls of the source. Calls follow the shape of the dose curve; as a rule, active = well fitted inhibition curve with a large enough effect in the repeat runs; inconclusive = weak or mixed curves; inactive = no such curve, though single readings can be large or run the other way.
Potency is read from the fitted curve at half-maximal effect.

Sequence of Estrogen receptor (Homo sapiens) (P03372 whole entry, looked up): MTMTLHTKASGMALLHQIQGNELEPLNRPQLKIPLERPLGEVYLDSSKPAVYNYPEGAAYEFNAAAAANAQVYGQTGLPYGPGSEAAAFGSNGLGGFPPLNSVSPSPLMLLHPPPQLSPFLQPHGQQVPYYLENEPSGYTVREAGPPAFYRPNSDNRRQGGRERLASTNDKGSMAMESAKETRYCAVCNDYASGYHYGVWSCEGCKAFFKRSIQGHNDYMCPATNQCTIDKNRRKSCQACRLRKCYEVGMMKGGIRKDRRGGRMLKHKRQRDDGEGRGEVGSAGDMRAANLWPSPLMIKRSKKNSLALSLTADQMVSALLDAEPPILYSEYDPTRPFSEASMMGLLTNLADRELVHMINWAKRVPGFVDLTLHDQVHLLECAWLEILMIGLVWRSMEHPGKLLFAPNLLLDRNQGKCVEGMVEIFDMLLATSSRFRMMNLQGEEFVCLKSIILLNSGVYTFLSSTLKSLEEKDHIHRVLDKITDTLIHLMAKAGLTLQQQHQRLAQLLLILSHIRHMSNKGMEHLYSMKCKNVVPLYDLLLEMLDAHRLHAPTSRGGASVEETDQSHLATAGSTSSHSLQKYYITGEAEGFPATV

This experiment has as its target Estrogen receptor (Homo sapiens) (UniProt P03372). Description: qHTS assay to identify small molecule antagonists of the estrogen receptor alpha (ER-alpha) signaling pathway using the BG1 cell line in the presence of 0.1 nM 17-beta-estradiol (AID 1259244). Also: nearly all actives have a fitted effect of over 50% in size. To be noted: VM7Luc4E2 (BG1) ERE-luciferase, antagonist mode, 0.1 nM E2, 22 h; series mostly up to 92.4 µM. In a few lines:
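Luciferase luminescence (ONE-Glo, 30 min at room temperature) was read after 22 hr at 37C exposure to compounds plus 17beta-estradiol at 0.1 nM final. Cells were VM7Luc4E2 with endogenous ER-alpha and an ERE-driven luciferase, pre-cultured 5 days in hormone-depleted medium.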
Background: In qHTS, concentration-response curves come from the screen itself.
As to `CNC(=O)Oc1ccc(N(C)C)c(C)c1`, the Potency result was “inactive”. Next, `CCC1(c2ccccc2)C(=O)NC(=O)NC1=O`: “inactive”; `COc1cc(OC)nc(NC(=O)NS(=O)(=O)c2ncccc2C(=O)N(C)C)n1`: “inactive”; `Clc1cccc(N2CCNCC2)c1`: “inactive”. Next, `CCOP(=S)(OCC)SCSP(=S)(OCC)OCC`: “inactive”; `COc1cc2c(cc1OC)[C@@]13CCN4CC5=CCO[C@H]6CC(=O)N2[C@H]1[C@H]6[C@H]5C[C@H]43`: “inactive”.

Regarding `O=C1CN2CCOC2(c2ccccc2Cl)c2cc(Cl)ccc2N1` (configuration not stated), the Potency entry is “inactive”.

`CCOP(=O)(N=C1SCCS1)OCC`: the Potency entry is “inactive”. Then `N#CC(CCc1ccc(Cl)cc1)(Cn1cncn1)c1ccccc1` (configuration not stated), with 27.3 µM (active).

For `COc1cccc2c1cc([N+](=O)[O-])c1c(C(=O)O)cc3c(c12)OCO3`, the Potency is 6.86 µM (active). Take `CC(C)(C)C(=O)C(Oc1ccc(Cl)cc1)n1cncn1` (configuration not stated): the Potency result is “inactive”. Next, `CC(=O)CC(c1ccc(Cl)cc1)c1c(O)c2ccccc2oc1=O` (configuration not stated): “inactive”; `CC(=O)C(Cl)Cl`: “inactive”. Next, `ClC(Cl)C(Cl)Cl`: “inactive”. As for `COc1cc(OC)nc(NC(=O)NS(=O)(=O)c2ncccc2OCC(F)(F)F)n1`, the Potency entry was “inactive”. On to `[O]=[Cd]`, for which the Potency entry was “inactive”. As for `C=CCC1=C(C)[C@@H](OC(=O)[C@@H]2[C@@H](C=C(C)C)C2(C)C)CC1=O`, the Potency is 24.3 µM (active). For the compound `N#CCNCC#N`, the Potency entry is “inactive”. Next, `CCCSC(=O)Cl`: “inactive”; `CCC(Cl)[N+](=O)[O-]` (configuration not stated): “inactive”. For the compound `O=[N+]([O-])c1cc(Cl)c(Cl)c(Cl)c1`, the Potency entry is “inactive”. With `Nc1cc2c3c(c1)C(c1ccccc1)=N[C@@H](NC(=O)c1cccnc1)C(=O)N3CC2`, the Potency entry is “inactive”.
